# Screens from PubChem BioAssay.
# This is a sample that favours compounds with a hit; in the whole collection about 4.1% have one here.
# ssDAF12 agonist – activators of S. stercoralis DAF-12 nuclear receptor. HEK293 ssDAF-12/GRIP1 lit1-tk-luc reporter, luminescence; % of 3 µM dafachronic acid response. activation, % at 6.8 µM. hit rate 1% among 370,000. AID 652126;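 active = activation above the mean over all tested compounds plus 3 SD, cut at about 0.9% in these data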;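 note: 0% = DMSO-only wells and 100% = 3 µM delta7-dafachronic acid wells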
# DAX1 inh-1 – inhibitors of human orphan nuclear receptor DAX1 (NR0B1); HEK293 Gal4-DAX1 luciferase reporter, luminescence; inhibition, % at 6.75 µM; P51843; hit rate 0.99% among 340,000;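 active = inhibition above the mean over all tested compounds plus 3 SD, cut at about 4.2% in these data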;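 note: 0% = DAX1-transfected cells with DMSO and 100% = empty-vector control cells with DMSO; inhibition shows as a rise in luminescence from relieved DAX1 repression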
# Target sequence (P51843 207-470 limits assumed): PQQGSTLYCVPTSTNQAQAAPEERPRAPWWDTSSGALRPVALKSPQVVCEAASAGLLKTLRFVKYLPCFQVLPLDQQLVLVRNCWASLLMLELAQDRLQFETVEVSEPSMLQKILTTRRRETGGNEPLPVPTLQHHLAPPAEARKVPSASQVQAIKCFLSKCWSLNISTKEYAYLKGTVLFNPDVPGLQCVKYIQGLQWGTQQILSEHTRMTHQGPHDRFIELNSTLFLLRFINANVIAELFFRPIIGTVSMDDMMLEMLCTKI
# hcDAF-12 act – H. contortus DAF-12 activation, primary screen | HEK293 hcDAF-12 lit1-tk-luc reporter, luminescence; 0% DMSO, 100% Δ7-dafachronic acid | AID 652067 | hit rate 1.4% among 370,000 | activation, % at 6.8 µM;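 active = activation above the mean of all tested compounds plus 3 SD, cut at about 5.5% in these data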;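 note: 100% = response to 3 µM Δ7-dafachronic acid high control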
# hgDAF12 agonist – agonists of H. glycines DAF-12 nuclear receptor. HEK293 GAL4-hgDAF12 UAS-luciferase reporter, agonist luminescence; normalized to butyrate control. activation, % at 6.8 µM. hit rate 1.8% among 370,000. AID 687014;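 active = activation above a cutoff set at the mean of all screened compounds plus 3 SD, cut at about 10% in these data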;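 note: 0% = DMSO wells and 100% = sodium butyrate wells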
# DAX1 inh-2 – blocks DAX1 repression of SF-1 activated StAR promoter; HEK293T StAR-luciferase reporter, SF-1/DAX-1 repression relief; inhibition, % at 6.8 µM; hit rate 1.1% among 370,000; AID 652010;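 active = inhibition above the mean over all tested compounds plus 3 SD, cut at about 3.6% in these data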;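 note: 0% = DAX-1 cells with DMSO and 100% = cells lacking DAX-1 with DMSO; higher inhibition means more luminescence from relief of DAX-1 repression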
# LXR ag – activates human LXR-beta, counter-screen for hcDAF-12 agonists; shares compounds with hcDAF-12 act; HEK293 Gal4-LXR tk-luc reporter, luminescence, 24 h; normalized: DMSO 0%, positive control 100%; activation, % at 6.8 µM; 3,400 tested, under 10 active; AID 743027;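 active = mean percent activation of the reporter above a cutoff set as the average over tested compounds plus their standard deviation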
# hcDAF12 ag – hcDAF-12 agonism, confirmation assay; HEK293 hcDAF-12 lit1-tk-luc reporter, luminescence; % of Δ7-dafachronic acid response; activation, % at 6.8 µM; shares compounds with hcDAF-12 act; hit rate 61% among 3,400;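 active = mean activation across triplicate tests above the threshold derived from the earlier primary screen, cut at about 5.5% in these data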;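 note: 0% = DMSO only wells and 100% = 3 µM Δ7-dafachronic acid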
# * marks the source's active call; other numbers are inactive results; . = no result given.
SMILES,ssDAF12 agonist,DAX1 inh-1,hcDAF-12 act,hgDAF12 agonist,DAX1 inh-2,LXR ag,hcDAF12 ag
N=c1oc2ccccc2cc1-c1nc2ccccc2c(=O)[nH]1,0.5,-0.2,8.3*,1.2,1.7,0.3,5.2
CC1=C(C(=O)N(C(C)C)C(C)C)CC(CC(=O)NCc2ccco2)C(=O)N1CCC1=CCCCC1 (stereo unspecified),-1.6,.,1.8,-0.7,-0.3,.,.
CCN(CC(=O)Nc1ccc(OC)cc1)C(=O)c1ccc2c(c1)NC(=O)C(C)S2 (stereo unspecified),-0.7,0.5,-1.0,3.2,-0.8,.,.
Cc1ccc(OCc2ccc(C(=O)Nc3nccs3)o2)cc1,-1.0,-1.5,0.1,3.6,0.2,.,.
CCOC(=O)COn1c(=O)c(-c2cc3ccccc3o2)[n+]([O-])c2ccccc21,1.0*,1.3,9.3*,8.6,2.5,1.5,14.4*
Nc1cccc(CCc2nc3cc4ccccc4cc3[nH]2)c1,0.2,1.7,12.1*,12.5*,-0.3,1.4,8.7*
O=c1oc2ccccc2cc1-c1nc2ccccc2o1,1.0*,2.5,8.8*,8.8,3.1,1.1,6.3*
O=C(COC(=O)c1cccc(Cl)c1Cl)NCCN1C(=O)CSC1=O,0.8,0.2,9.0*,1.1,-0.2,-0.3,0.9
CC(C)c1ccc2c(c1)[C@H]1OCC[C@H]1[C@@H](c1cccs1)N2,0.8,-1.9,13.8*,10.4,-2.7,0.4,3.7
Cc1cc(C)c2c(c1)/C(=N/NC(=S)Nc1ccc(F)cc1)CCC2,-1.1,0.5,-0.5,1.2,0.0,.,.
Cc1cccc(CNc2ncnc3ccc(-c4ccoc4)cc23)c1,-1.0,0.7,-1.5,1.6,0.1,.,.
COC(=O)c1c[nH]n2c(=O)c(Cl)c(C)nc12,-0.7,2.8,8.7*,0.7,0.4,-0.1,2.2
O=C(NC1CCCCC1)c1ccc([N+](=O)[O-])o1,.,-2.1,.,.,.,.,.
COc1ccccc1C(=O)NNC(=O)c1ccccc1Br,0.8,1.1,8.4*,5.0,0.2,-0.1,2.0
Nc1nc2c(-c3ccc(Br)cc3)nnn2c2ccccc12,1.0*,4.1,7.7*,11.2*,1.2,2.0,22.3*
Cc1ccc(-c2ccc(/C=N/NC(N)=S)o2)cc1,1.7*,3.4,10.3*,7.4,0.2,0.4,7.5*
Cc1ccnc(NS(=O)(=O)c2ccc(NC(=O)c3ccc(S(=O)(=O)N4CC(C)OC(C)C4)cc3)cc2)n1 (stereo unspecified),-1.2,0.1,19.4*,0.1,1.3,-0.1,0.9
CCC(C)C(=O)Nc1nc2ccc(OC)cc2s1 (stereo unspecified),-0.5,.,1.7,6.3,1.9,.,.
CC(C)C[C@H](NC(=O)c1ccc(Cl)c(Cl)c1)C(=O)N1CCC[C@H]1C(=O)NCc1ccccc1,-0.3,.,-0.3,0.1,-0.6,.,.
COC(=O)[C@]12C[C@H](CC(=O)NCCCN3CCCC3=O)C(=O)N(CCC3=CCCCC3)C1=C[C@H](COCc1ccccc1)O[C@@H]2C,-1.5,.,-0.3,-0.3,-1.6,.,.
O=C(CCC(=O)OCCOc1ccccc1)OCCOc1ccccc1,-0.7,.,-0.7,-2.7,1.2,.,.
O=C1c2ccccc2S(=O)(=O)c2cc(N3CCOCC3)ccc21,0.0,0.7,6.6*,7.5,2.6,0.6,4.4
c1ccc(-c2cc3cc4c(cc3cn2)OCO4)cc1,1.4*,2.9,8.1*,12.8*,1.6,1.6,8.5*
COCCN1C[C@@H](CO)O[C@@H](n2cnc3c(NCCCO)ncnc32)C1,-0.6,.,-1.9,2.9,-0.7,.,.
COc1ccc(CC(=O)N2N=C(c3ccncc3)CC2(O)C(F)(F)F)cc1 (stereo unspecified),-1.3,-2.3,-1.8,-1.4,-2.1,.,.
Cc1ccc(N/N=C/c2ccc3c(c2)OCCO3)cc1Cl,-0.1,0.4,7.8*,9.9,0.7,2.2,8.3*
CSc1ccc(C2NN=C(c3ccccc3)S2)cc1 (stereo unspecified),2.3*,.,12.0*,15.4*,3.5,2.1,13.8*
CC(=O)c1ccc(NC(=O)c2sc3nc(C)c(C)c(C)c3c2N)cc1,1.2*,6.7*,8.2*,10.3,2.4,0.6,5.8*
Cc1cnc(NC(=O)c2cc3c(s2)CCCC3)s1,0.1,-2.1,9.0*,2.8,1.9,1.6,7.0*
CCOc1ccccc1NC(=O)CNC(=O)N1CC(=O)Nc2ccccc21,-0.4,0.5,7.0*,1.6,3.5,-0.2,3.3
